The text below walks through data of PubChem BioAssay.

Assay [1] concerns TRPC4 beta (transient receptor potential cation channel C4), mouse. Nature of the assay: activators of mouse TRPC4 channel, confirmation, cell-based, Fluo4 calcium, HEK293 TRPC4beta/mu-opioid, duplicates, 10 µM (AID 2426;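 active = fluorescence ratio normalized to control raised more than 50% in primary screen plus both repeat runs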). Conditions: Fluo4 calcium fluorescence, at 10 µM; hits give high values.
The subject of assay [2] is transient receptor potential cation channel C4 beta (TRPC4), mouse. Kind of assay: activators of mouse TRPC4 channel, confirmation, cell-based, second round, Fluo4, HEK293 TRPC4beta/mu-opioid, 1 µM (AID 2461;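 active = primary screen active and over 50% activation in each of two duplicate runs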). The settings on record: Fluo4 calcium fluorescence, at 1 µM; hits give high values.
Assay [3] concerns TRPC4 (transient receptor potential cation channel C4 beta), mouse. Kind of assay: positive allosteric modulators of mouse TRPC4, confirmation, cell-based, second round, Fluo-4, HEK293 TRPC4beta/mu-opioid, 1 µM (AID 2554;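 active = primary screen hit whose fluorescence ratio, in both repeats, exceeds the weak agonist control mean by 3 SD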). Conditions: DAMGO EC20, Fluo-4 calcium flux, at 1 µM; hits give high values. On the technique in general: Calcium flux is commonly read through the fluorescence of an indicator in the cells.

In assay [4] the test system is TRPC4 beta (transient receptor potential cation channel C4), mouse. Kind of assay: positive allosteric modulators of mouse TRPC4, confirmation, cell-based, Fluo-4, HEK293 TRPC4beta/mu-opioid (AID 2555;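 active = primary screen hit whose calcium fluorescence ratio, in both repeats, exceeds the weak agonist control mean by 3 SD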). The settings on record: DAMGO EC20, Fluo-4 calcium flux, at 10 µM; hits give high values.
Assay [5] has as its target Short transient receptor potential channel 4 (Mus musculus) (UniProt Q9QUQ5). Kind of assay: inhibitors of mouse TRPC4 channel, confirmation, cell-based, Fluo4, HEK293 TRPC4beta/mu-opioid (AID 2636;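 active = calcium signal cut by more than 3 SD below the full-agonist control yet still positive, in both repeats and the earlier primary screen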). The settings on record: DAMGO, Fluo4 calcium flux, at 10 µM; hits give high values.
For assay [6] the target is unchanged. Nature of the assay: inhibitors of mouse TRPC4 channel, confirmation, cell-based, second round, Fluo4, HEK293 TRPC4beta/mu-opioid, 1 µM (AID 2637;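 active = calcium signal ratio cut to more than 3 SD under the fully stimulated control mean yet still positive, in both repeats and the primary screen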). The settings on record: Fluo4 calcium flux, DAMGO, at 1 µM; hits give high values.
Assay [7] has the same target. Kind of assay: mouse TRPC4 channel activators, dose response, cell-based, HEK293 TRPC4/mu-opioid, Fluo-4 calcium (AID 434937;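 active = primary screen activator hit with a dose response curve and TRPC4 channel activation at any tested dose; inactive = no activation, no dose response, or not a primary hit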).
The target is the same in assay [8]. Nature of the assay: TRPC4 positive allosteric modulators, dose response, cell-based, HEK293 TRPC4/mu-opioid, Fluo-4 calcium, EC20 DAMGO (AID 434941;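 active = earlier screen potentiator hit that boosts the TRPC4 ion channel at some dose, with a dose response; inactive = no potentiation, no dose response, or not a prior hit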;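 note: calcium entry triggered by an EC20 dose of DAMGO at the co-expressed mu-opioid receptor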).
For assay [9] the target is unchanged. Kind of assay: mouse TRPC4 channel inhibitors, dose response, cell-based, HEK293 TRPC4/mu-opioid, Fluo-4 calcium (AID 434942;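 active = primary screen inhibitor hit that blocks the TRPC4 channel at some tested dose, yielding a dose curve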).
Assay [10] addresses Short transient receptor potential channel 6 (Mus musculus) (UniProt Q61143). Nature of the assay: inhibition of mouse TRPC6 channel, confirmation, selectivity assay for TRPC4 inhibitor project, cell-based, HEK293, membrane potential dye, duplicate (AID 434948;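 active = active in primary screen and both duplicates, each dropping signal beyond three positive-control SD with fluorescence still positive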). Conditions: HEK293 TRPC6, membrane potential dye fluorescence, at 10 µM, stimulated with maximal-effect acetylcholine; hits give high values.

For assay [11] the target is unchanged. Nature of the assay: activation of mouse TRPC6 channel, confirmation, selectivity assay for TRPC4 activator project, cell-based, HEK293, membrane potential dye, duplicate (AID 434950;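 active = membrane potential signal rise above negative control mean plus 3 SD in both duplicates, also active in the earlier TRPC4 screen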). Conditions: HEK293 TRPC6, membrane potential fluorescence, at 10 µM; hits give high values.
For assay [12] the target is unchanged. Kind of assay: TRPC6 potentiation by TRPC4 potentiator hits, confirmation, selectivity assay for TRPC4 potentiator project, HEK293 cells, membrane potential dye, duplicate (AID 434952). Conditions: HEK293 TRPC6, membrane potential dye fluorescence, at 10 µM, maximal acetylcholine added after compound; hits give high values.
For assay [13], the target named is Short transient receptor potential channel 4 (Mus musculus) (UniProt Q9QUQ5). Kind of assay: calcium flux activators in TRPC4/5HT1a cells, counter-screen for TRPC4 activator project, cell-based, second counter screen, HEK293 TRPC4/5HT1a, Fluo-4 (AID 434977;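 active = calcium signal rise above buffer-control mean plus 5 SD in both duplicates, and also a hit in the primary screen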). The settings on record: Fluo-4 calcium flux, at 10 µM; hits give high values.
A short description of assay [14]: calcium flux inhibitors in TRPC4/5HT1a cells, confirmation, counter-screen for TRPC4 inhibitor project, cell-based, second counter screen, HEK293 TRPC4/5HT1a, Fluo-4 (AID 434978;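 active = primary screen active whose calcium signal fell more than 3 SD beyond the full-serotonin control mean in both duplicate plates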;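 note: serotonin given first at submaximal then at maximal dose after compound preincubation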). The settings on record: Fluo-4 calcium flux, at 10 µM, serotonin added to trigger calcium flux; hits give high values.
Assay [15] has as its system TRPC4 (mouse), co-expressed with 5HT1a in HEK293. Nature of the assay: calcium flux potentiators in TRPC4/5HT1a cells, confirmation, counter-screen for TRPC4 potentiator project, cell-based, second counter screen, HEK293 TRPC4/5HT1a, Fluo-4 (AID 434979;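 active = signal rise over 3 SD above mean of control wells given weak agonist, in both repeats and first screen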). Conditions: Fluo-4 calcium flux, at 10 µM, serotonin added at its EC20 dose; hits give high values.
The nature of assay [16]: calcium flux activation in mu-opioid HEK293 cells, confirmation, counter-screen for TRPC4 activator project, cell-based, HEK293 mu-opioid receptor line (AID 449723;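 active = hit in primary screen, with calcium signal over 5 SD above buffer well mean in both duplicates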;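 note: counter screen cells carry the mu-opioid receptor alone and lack TRPC4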). Conditions: Fluo-4 calcium fluorescence, at 10 µM; hits give high values.
Assay [17] is described as follows: calcium flux enhancement in mu-opioid HEK293 cells, confirmation, counter-screen for TRPC4 allosteric potentiator project, cell-based, HEK293 mu-opioid receptor line (AID 449724;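 active = calcium signal rise more than 3 SD above the low-dose agonist control mean, in both duplicate plates and the primary screen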;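 note: HEK293 cells carrying mu-opioid receptor only with no TRPC4 channel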). The settings on record: Fluo-4 calcium flux, at 10 µM, compound added before EC20 DAMGO stimulus; hits give high values.
Assay [18] can be described thus: thallium flux activation in parental CHO cells, counter-screen for KCNQ1 potentiator project (AID 493006;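 active = duplicate-averaged activation above buffer control mean plus 5 SD of those controls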;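 for activation: fluorescence ratio of max minus min over baseline after K+ and Tl+ depolarization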). Conditions: parental CHO-K1 cells, FluxOR thallium flux, at 10 µM; hits give high values. A general note: The purpose of a counterscreen is to sort out artefacts and off-target activity.
The target of assay [19] is Potassium voltage-gated channel subfamily KQT member 1 (Homo sapiens) (UniProt P51787). Nature of the assay: KCNQ1 potassium channel potentiators, confirmation, FluxOR thallium flux, CHO cells, duplicates (AID 493007;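 active = potentiation averaged over duplicate wells exceeding buffer-only control mean by more than 3 SD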;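 for outcome: cells depolarized by a potassium plus thallium sulfate stimulus after compound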;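 for potentiation: 0% = buffer-only wells and 100% = R-L3 activator control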). Conditions: KCNQ1 cell line, FluxOR thallium flux fluorescence, at 10 µM; hits give high values, % of reference activator effect, buffer zero.
Assay [20] addresses Potassium voltage-gated channel subfamily KQT member 2 (Rattus norvegicus) (UniProt O88943). Nature of the assay: rat KCNQ2 channel potentiation, selectivity assay for KCNQ1 potentiator project, KCNQ2-CHO-K1 cells (AID 493009;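 active = mean duplicate potentiation above the buffer control mean plus 5 SD of buffer wells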;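 note: assay conditions were tuned for KCNQ1 rather than KCNQ2 modulators; signal is max minus min fluorescence divided by baseline after thallium stimulus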). Conditions: FluxOR thallium flux fluorescence, at 10 µM; hits give high values, scaled: buffer 0, activator control 100.

For some assays here: Results with a measured potency or affinity are listed apart. Active and inactive are the calls of the source.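 Rule for the calls, unless noted: active = compound raising the membrane signal above positive-control mean plus 3 SD in both repeats, and a primary screen hit; inactive = the rest.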

Sequence of Potassium voltage-gated channel subfamily KQT member 1 (Homo sapiens) (P51787 whole entry, looked up): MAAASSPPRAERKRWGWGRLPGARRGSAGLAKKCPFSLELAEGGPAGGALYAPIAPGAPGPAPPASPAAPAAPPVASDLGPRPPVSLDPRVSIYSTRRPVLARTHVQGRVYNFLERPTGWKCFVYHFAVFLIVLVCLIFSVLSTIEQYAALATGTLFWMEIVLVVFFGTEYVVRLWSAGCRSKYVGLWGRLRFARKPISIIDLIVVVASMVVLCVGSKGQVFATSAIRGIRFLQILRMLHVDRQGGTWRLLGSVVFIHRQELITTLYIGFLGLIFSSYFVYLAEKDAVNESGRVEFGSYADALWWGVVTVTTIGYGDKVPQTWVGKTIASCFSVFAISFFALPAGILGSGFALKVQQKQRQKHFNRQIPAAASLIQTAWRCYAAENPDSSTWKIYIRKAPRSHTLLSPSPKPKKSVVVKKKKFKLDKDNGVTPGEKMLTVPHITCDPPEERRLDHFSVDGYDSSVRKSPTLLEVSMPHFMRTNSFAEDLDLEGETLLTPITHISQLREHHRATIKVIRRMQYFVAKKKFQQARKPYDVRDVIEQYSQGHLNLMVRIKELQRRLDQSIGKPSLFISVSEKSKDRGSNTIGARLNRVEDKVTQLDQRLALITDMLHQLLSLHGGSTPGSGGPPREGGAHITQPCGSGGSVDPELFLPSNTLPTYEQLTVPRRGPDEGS
Sequence of Potassium voltage-gated channel subfamily KQT member 2 (Rattus norvegicus) (O88943 whole entry, looked up): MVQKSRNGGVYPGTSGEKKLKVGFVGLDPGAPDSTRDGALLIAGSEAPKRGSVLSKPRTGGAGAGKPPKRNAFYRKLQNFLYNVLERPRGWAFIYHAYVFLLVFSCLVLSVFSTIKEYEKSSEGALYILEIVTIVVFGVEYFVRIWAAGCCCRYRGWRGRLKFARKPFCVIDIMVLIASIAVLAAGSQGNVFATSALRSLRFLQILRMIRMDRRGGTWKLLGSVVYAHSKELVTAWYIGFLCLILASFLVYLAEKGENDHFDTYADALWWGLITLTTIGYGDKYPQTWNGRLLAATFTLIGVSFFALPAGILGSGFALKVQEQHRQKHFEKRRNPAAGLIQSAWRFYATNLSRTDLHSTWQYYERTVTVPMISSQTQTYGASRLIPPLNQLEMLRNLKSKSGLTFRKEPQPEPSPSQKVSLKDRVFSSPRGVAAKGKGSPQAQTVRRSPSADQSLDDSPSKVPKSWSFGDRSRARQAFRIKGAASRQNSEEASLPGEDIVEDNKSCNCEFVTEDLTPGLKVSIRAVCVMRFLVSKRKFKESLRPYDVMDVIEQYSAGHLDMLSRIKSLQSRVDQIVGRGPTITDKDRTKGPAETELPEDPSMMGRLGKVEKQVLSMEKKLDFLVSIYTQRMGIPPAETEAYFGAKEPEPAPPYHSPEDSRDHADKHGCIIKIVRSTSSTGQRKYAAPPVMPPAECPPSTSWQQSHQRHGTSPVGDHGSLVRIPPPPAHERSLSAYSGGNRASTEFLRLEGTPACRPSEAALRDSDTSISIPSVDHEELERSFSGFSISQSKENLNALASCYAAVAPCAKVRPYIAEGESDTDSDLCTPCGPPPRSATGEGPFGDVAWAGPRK
Sequence of Short transient receptor potential channel 4 (Mus musculus) (Q9QUQ5 whole entry, looked up): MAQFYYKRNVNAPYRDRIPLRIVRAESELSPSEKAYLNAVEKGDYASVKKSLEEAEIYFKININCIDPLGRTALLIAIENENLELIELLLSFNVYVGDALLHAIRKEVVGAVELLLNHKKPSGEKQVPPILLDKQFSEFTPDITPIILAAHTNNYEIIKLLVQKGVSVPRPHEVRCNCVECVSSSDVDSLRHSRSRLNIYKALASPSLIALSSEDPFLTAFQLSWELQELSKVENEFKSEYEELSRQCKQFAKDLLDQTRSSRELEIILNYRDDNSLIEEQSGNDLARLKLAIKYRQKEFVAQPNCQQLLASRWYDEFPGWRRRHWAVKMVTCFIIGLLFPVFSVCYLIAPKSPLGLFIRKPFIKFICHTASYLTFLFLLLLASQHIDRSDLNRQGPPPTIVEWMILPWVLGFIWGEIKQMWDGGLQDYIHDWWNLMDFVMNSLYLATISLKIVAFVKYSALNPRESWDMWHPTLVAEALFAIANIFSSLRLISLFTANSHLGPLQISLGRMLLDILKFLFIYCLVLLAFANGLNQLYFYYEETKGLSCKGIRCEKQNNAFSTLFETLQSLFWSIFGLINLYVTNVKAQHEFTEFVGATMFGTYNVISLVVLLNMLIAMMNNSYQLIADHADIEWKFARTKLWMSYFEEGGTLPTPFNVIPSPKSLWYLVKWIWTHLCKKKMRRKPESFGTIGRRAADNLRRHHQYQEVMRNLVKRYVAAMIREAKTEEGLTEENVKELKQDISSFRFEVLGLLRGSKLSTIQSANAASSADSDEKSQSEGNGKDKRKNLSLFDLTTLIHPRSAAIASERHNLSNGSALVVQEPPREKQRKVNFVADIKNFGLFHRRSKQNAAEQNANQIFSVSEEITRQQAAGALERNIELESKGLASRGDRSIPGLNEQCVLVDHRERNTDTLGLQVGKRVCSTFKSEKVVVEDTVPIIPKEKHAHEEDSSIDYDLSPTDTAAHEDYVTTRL
Sequence of Short transient receptor potential channel 6 (Mus musculus) (Q61143 whole entry, looked up): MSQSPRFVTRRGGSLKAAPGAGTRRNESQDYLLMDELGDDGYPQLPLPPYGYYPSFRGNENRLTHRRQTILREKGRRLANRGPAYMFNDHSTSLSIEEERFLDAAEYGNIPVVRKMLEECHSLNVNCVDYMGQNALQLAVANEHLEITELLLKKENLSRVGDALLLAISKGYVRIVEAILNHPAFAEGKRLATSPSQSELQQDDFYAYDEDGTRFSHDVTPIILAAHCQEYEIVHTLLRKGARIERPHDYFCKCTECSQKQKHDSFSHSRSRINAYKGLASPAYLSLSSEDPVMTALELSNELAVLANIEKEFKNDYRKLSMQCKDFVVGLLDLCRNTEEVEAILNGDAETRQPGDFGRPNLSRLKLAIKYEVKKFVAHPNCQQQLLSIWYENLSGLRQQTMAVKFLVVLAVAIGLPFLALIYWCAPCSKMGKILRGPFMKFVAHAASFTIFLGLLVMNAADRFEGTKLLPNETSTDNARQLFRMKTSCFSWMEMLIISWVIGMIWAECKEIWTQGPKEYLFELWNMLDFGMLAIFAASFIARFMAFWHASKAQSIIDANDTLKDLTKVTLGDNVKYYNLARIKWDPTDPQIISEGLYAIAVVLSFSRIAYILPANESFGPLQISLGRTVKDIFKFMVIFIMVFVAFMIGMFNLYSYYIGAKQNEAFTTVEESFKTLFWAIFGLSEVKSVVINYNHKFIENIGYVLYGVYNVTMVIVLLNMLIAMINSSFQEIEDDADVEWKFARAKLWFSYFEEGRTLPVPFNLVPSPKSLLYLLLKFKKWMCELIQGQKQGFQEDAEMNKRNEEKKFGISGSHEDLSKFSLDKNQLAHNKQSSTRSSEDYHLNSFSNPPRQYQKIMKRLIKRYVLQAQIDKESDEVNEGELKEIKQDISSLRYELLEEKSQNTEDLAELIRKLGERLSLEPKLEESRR

For `CN(CCCNC(=O)CCCOc1cc(=O)n(C)c2ccccc12)Cc1ccccc1`, the result in assay [1], in [2], in [5], in assay [6], in assay [7] and in assay [8] was inactive. The result in assay [9], in assay [10], in [11], in [12], in assay [13] and in assay [14] was inactive. Further, the outcome in assay [16], in assay [17], in [18], in [19] and in assay [20] was inactive. For the same molecule, the potentiation was 21% (active) in assay [3], 14% (active) in assay [4] and 20.2% (active) in assay [15].
On to `O=C1C=CC(=O)N1CCNc1ncc(C(F)(F)F)cc1Cl`, for which the result in [1], in assay [2], in [3], in assay [4], in assay [5] and in assay [6] was inactive. Further, the outcome in assay [7], in assay [8], in assay [9], in assay [10], in assay [11] and in [12] was inactive. Further, the result in assay [13], in assay [14], in assay [15], in assay [16], in [17] and in assay [18] was inactive. Further, the result in assay [20] was inactive. For the same molecule, in assay [19], the potentiation was 77.5% (active).
`CCOC(=O)C1=C(NC(=S)NC(=O)c2ccccc2)c2ccccc2CC1(C)C`: the result in [1], in [2], in assay [3], in assay [5], in [6] and in [7] was inactive. For the same molecule, the outcome in [8], in [9], in assay [10], in assay [11], in assay [12] and in assay [13] was inactive. The result in assay [14], in assay [16] and in assay [17] was inactive. In addition, the potentiation in assay [4] was 12% (active); in assay [15], 27.1% (active).
Turning to `CCCCCCCCCC[n+]1cccc2c3ccccc3ccc21`, the outcome in [1], in [2], in assay [3], in [4], in assay [5] and in assay [6] was inactive. For the same molecule, the outcome in assay [7], in [8], in [9], in assay [10], in assay [11] and in assay [12] was inactive. Moreover, the result in assay [13], in assay [14], in assay [15], in [16] and in assay [17] was inactive. Further, in assay [18], the activation was 245% (active). For the same molecule, the potentiation in assay [19] is 64% (active); in [20] it was 194% (active).
Consider `CC(C)NS(=O)(=O)c1ccc(NC(=O)C(C)Oc2ccc(C(=O)c3ccccc3)cc2)cc1` (stereo not given), for which the outcome in assay [1], in assay [2], in assay [3], in assay [5], in assay [6] and in [7] was inactive. Moreover, the result in [8], in [9], in assay [10], in [11], in assay [12] and in assay [13] was inactive. The outcome in [14], in assay [16], in [17], in [18], in assay [19] and in [20] was inactive. Besides, the potentiation in assay [4] was 36% (active); in [15], 30.1% (active).
Regarding `O=[N+]([O-])c1ccc(N2CCCC2)nc1N1CCCC1`, the outcome in assay [1], in assay [2], in [3], in assay [4], in [5] and in assay [6] was inactive. In addition, the result in assay [7], in assay [8], in [9], in [10], in assay [11] and in assay [12] was inactive. The result in assay [13], in [14], in assay [15], in assay [16] and in assay [17] was inactive.
`O=C(Nc1ccnn1C1CCN(Cc2cc3ccccc3[nH]2)CC1)C1CCOC1` (stereo not given): the outcome in assay [1], in assay [2], in assay [3], in assay [4], in assay [5] and in assay [6] was inactive. Moreover, the result in assay [7], in assay [8], in assay [9], in assay [10], in [11] and in assay [12] was inactive. The outcome in assay [13], in assay [14], in assay [15], in assay [16] and in assay [17] was inactive. Moreover, the activation in assay [18] was 163% (active). The potentiation in assay [19] is 53.5% (active); in [20], 180% (active).
For `COc1ccc2sc(N(CCCN(C)C)C(=O)c3ccc(S(=O)(=O)N4CCCc5ccccc54)cc3)nc2c1`, the result in [1], in assay [2], in assay [3], in assay [5], in [6] and in [7] was inactive. In addition, the outcome in [8], in [9], in [10], in assay [11], in [12] and in assay [13] was inactive. In addition, the outcome in [14], in assay [16] and in assay [17] was inactive. For the same molecule, the potentiation in [4] is 28% (active); in assay [15], 80% (active).
In the case of `Cc1ccc2c(c1)C1CN(C)CCC1N2C(=S)NC(=O)c1ccc(Br)cc1` (stereo not given), the result in assay [1], in [2], in assay [3], in assay [5], in assay [6] and in [7] was inactive. Besides, the result in assay [8], in assay [9], in assay [10], in assay [11], in assay [12] and in assay [13] was inactive. The result in assay [14], in assay [16] and in assay [17] was inactive. Besides, the potentiation in [4] is 15% (active); in [15], 23.8% (active); in assay [19], 41% (active); in assay [20], 200% (active). Further, in assay [18], the activation is 170% (active).
Consider `CC(C)Cn1c(CN2CCN(C)C(CCO)C2)nc2ccccc21` (stereo not given), for which the outcome in assay [1], in assay [2], in assay [3], in [4], in [5] and in [6] was inactive. Besides, the outcome in assay [7], in assay [8], in [9], in [10], in [11] and in [12] was inactive. Also, the outcome in assay [13], in assay [14], in assay [15], in [16] and in assay [17] was inactive.
On to `Cc1cc(S(=O)(=O)N2CCC(N3CCCCC3)CC2)ccc1-n1cnnn1`, for which the outcome in [1], in [2], in assay [5], in [6], in [7] and in assay [8] was inactive. Also, the outcome in [9], in [10], in assay [11], in assay [12], in [13] and in assay [14] was inactive. The result in assay [16] and in [17] was inactive. Moreover, the potentiation in [3] was 11% (active); in assay [4], 11% (active); in assay [15], 19.1% (active).
Regarding `CCCCN(CC)CCCNC(=O)c1cc2cc3ccc(C)cc3nc2o1`, the result in [1], in assay [2], in assay [4], in [5], in assay [6] and in [7] was inactive. In addition, the result in assay [8], in [9], in assay [10], in [11], in [12] and in assay [13] was inactive. For the same molecule, the result in assay [14], in [16], in assay [17], in assay [18], in [19] and in [20] was inactive. Further, the results for the potentiation in assay [3] and in [15] were 19% (active) and 21.8% (active), respectively.
Consider `Cc1ccc(C(=O)O)cc1N=Cc1cc(Br)cc(Br)c1O`, for which the outcome in [1], in [2], in assay [3], in [4], in [5] and in [6] was inactive. Besides, the outcome in assay [7], in assay [8], in assay [9], in assay [10], in assay [11] and in [12] was inactive. In addition, the result in assay [13], in assay [14], in assay [15], in assay [16] and in assay [17] was inactive. For the same molecule, in [18], the activation was 222% (active). Further, the potentiation is 164% (active) in assay [19] and 192% (active) in [20].
